# In the library only some 12% were active in any assay of this set; here they are far more common.
# USP17 block: blocks human USP17 ubiquitin-rhodamine cleavage. A8MUK1. purified USP17, Ub-rhodamine cleavage fluorescence, 3 h. inhibition, % at 50 µM. actives 6.5% (n = 47,000)
# Target sequence (A8MUK1 whole entry, looked up): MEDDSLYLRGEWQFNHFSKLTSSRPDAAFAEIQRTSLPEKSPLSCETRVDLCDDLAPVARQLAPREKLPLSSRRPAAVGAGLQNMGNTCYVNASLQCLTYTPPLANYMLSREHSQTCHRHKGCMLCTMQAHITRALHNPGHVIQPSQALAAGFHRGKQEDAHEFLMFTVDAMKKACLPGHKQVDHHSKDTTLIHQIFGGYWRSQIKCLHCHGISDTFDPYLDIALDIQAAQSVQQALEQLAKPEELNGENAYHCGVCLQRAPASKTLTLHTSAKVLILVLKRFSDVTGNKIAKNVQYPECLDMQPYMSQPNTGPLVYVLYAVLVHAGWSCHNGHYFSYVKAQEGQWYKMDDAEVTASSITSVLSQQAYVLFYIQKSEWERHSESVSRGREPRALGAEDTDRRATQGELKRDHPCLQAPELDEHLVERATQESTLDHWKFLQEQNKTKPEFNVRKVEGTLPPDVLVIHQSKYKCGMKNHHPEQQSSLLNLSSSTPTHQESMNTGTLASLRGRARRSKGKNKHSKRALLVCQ
# USP8 inh: inhibitors of human USP8 deubiquitinase; P40818; purified USP8, Ub-rhodamine cleavage fluorescence, 30 min; inhibition, % at 20 µM; actives 4.2% (n = 47,000)
# USP30 block: human USP30 deubiquitinase inhibition; purified USP30, Ub-rhodamine cleavage fluorescence; Q70CQ3; actives 5.3% (n = 47,000); AID 1645860; inhibition, % at 25 µM
# An asterisk follows results filed as active; i = inactive; · = no result given. Cut-off read from the data, not from the text of the source: active = inhibition above about 30%; inactive = the rest.
SMILES,USP17 block,USP8 inh,USP30 block
Cc1ccc(S(=O)(=O)N2CCc3cc(C(=O)NC(C)(C)C)ccc32)cc1,-5,0,-6
COc1ccc(-c2nnc(-c3ccc(-n4ccnc4)nc3)o2)c(OC)c1,7,-25,4
Cc1ncc(-c2ccc3c(c2)OCO3)c(-c2nccs2)n1,-155,-23,i
CCN(CC)C(=O)COC(=O)c1c2c(nc3ccccc13)/C(=C/c1ccc(O)cc1)CC2,-102,-129,i
Cc1cc(C)c2c(n1)sc1c(=O)n(CC(=O)Nc3cccc(Cl)c3)cnc12,41*,-4,-50
O=C(C1CC1)N1CCCn2nc(-c3ccc(F)cc3)cc2C1,0,1,-1
COc1ccc(C(CNC(=O)c2cc(-c3ccc(C)c(C)c3)on2)N2CCOCC2)cc1 (stereo unspecified),21,9,35*
O=C(CSc1cn(CC(=O)N2CCCCC2)c2ccccc12)Nc1ccc(Cl)cc1,38*,-1,27
Oc1ccccc1-c1nc2ccc(Cl)cn2c1NCCc1ccccc1,15,78*,5
O=C(C1CCC1)N1CCC(c2nc3c(nnn3Cc3ccccc3Cl)c(=O)[nH]2)CC1,25,19,32*
CCc1nc(SCc2ccccc2)c2oc3ccccc3c2n1,-1,-1,0
O=C(c1ccco1)N(c1ccc(Oc2ccccc2)cc1)c1nc2ccccc2s1,45*,7,16
CCOc1ccc(C(=O)Oc2ccc(-n3cnnn3)cc2)cc1,5,33*,11
O=C(CNC(=O)c1cc2ccccc2[nH]1)Nc1ccc2c(c1)OCCO2,51*,5,25
Cc1c(CC(=O)N2CCN(c3ccc(Cl)cc3)CC2)c(=O)oc2cc(O)c(Cl)cc12,19,41*,35*
CCOC(=O)c1cccc(NC(=O)Cc2cccc3ccccc23)c1,8,5,21
CCOC(=O)Cc1cc(=O)n2[nH]c(-c3ccc(Cl)cc3)cc2n1,-70,-48,-126
CCCN1CCN(Cc2nc3nc(C)cc(N4CCOCC4)n3n2)CC1,3,6,4
CN(C)c1ncnc2c1ncn2[C@@H]1CC[C@@H](NC(=O)c2ccc(F)cc2)[C@@H](O)[C@@H]1O,-10,-32,0
Cc1ccc(CN2Cc3cc4ccccc4nc3OC2=O)o1,42*,12,13
CC(=O)Nc1cc(C(=O)NC(C)c2ccccc2)c2ccc(C)nc2c1 (stereo unspecified),-4,11,-74
CCOC(=O)C1CCN(C(=O)CCC(=O)Nc2ccc(Oc3ccccc3)cc2)CC1,21,14,34*
Cc1cc(C(=O)COC(=O)c2ccc[nH]c2=O)c(C)n1-c1ccc2c(c1)OCO2,67*,30*,-30
NC(=O)C1CCN(CCOc2ccc(-c3[nH]ncc3-c3ccc(Cl)cc3)c(O)c2)CC1,21,77*,-22
Cn1c(SCC(=O)c2ccc(C#N)cc2)nnc1-c1cc2ccccc2o1,11,13,18
SMILES,USP17 block,USP8 inh,USP30 block
N#Cc1cccc(CN2Cc3ccnn3CC(C(=O)N3CCCC3)C2)c1 (stereo unspecified),-27,-72,-19
CC(CCc1ccccc1)NC(=O)Cn1c(=O)c2cccn2c2ccccc21 (stereo unspecified),82*,-5,19
O=C(Nc1ccccc1Cl)c1ccc(N2CCOCC2)nn1,6,1,·
CC(=O)N1CCc2cc(S(=O)(=O)CCC(=O)N3CCN(c4ccccc4Cl)CC3)ccc21,4,-13,12
O=C(NCC(=O)N1CCC2(CC1)NCCc1[nH]cnc12)c1ccco1,12,6,-4
CCc1ccc(NC(=O)N2CCC3(CC2)OC(C(=O)N(CC)CC)Cn2ccnc23)cc1 (stereo unspecified),1,-9,6
CC(=O)N1CCc2ncn(C(C)C)c2C1C(=O)N1CCN(c2ccccc2)CC1 (stereo unspecified),-43,1,-19
Cc1cc(C)n(CC(=O)N2CCC3(CC(Nc4ccncn4)C3)C2)n1 (stereo unspecified),-30,-27,-53
O=c1[nH]c(C2CCN(S(=O)(=O)c3ccc(S(=O)(=O)NC4CC4)cc3)CC2)nc2c1nnn2Cc1c(Cl)cccc1Cl,28,32*,12
O=S(=O)(c1ccccc1)N1CCC2(CC1)NCCN=C2NCc1ccc2c(c1)OCO2,-1,-2,-3
COc1cccc(NC(=O)CSc2ncnc3c2sc2nc(C(C)C)c4c(c23)CC(C)(C)OC4)c1,-4,1,·
CCCN(CCC)C(=O)Cn1c(=O)n(Cc2ccc(C(=O)NCc3ccco3)cc2)c(=O)c2ccccc21,2,20,0
Cc1cccc(NC(=O)c2ccc(N3CCCC3)nn2)n1,-3,-6,5
CCN(CC)C(=O)[C@@]1(c2ccccc2)C[C@H]1COc1ccc(C)cc1,30*,20,29
Cc1cc(C)nc(NC(=O)c2c[nH]c3ccc(F)cc3c2=O)n1,-130,-5,-305
Cc1ccc(NC(=O)C2C3C=CC4(O3)C2C(=O)N(C2CCCCCC2)C4C(=O)NC2CCCCC2)cc1Cl (stereo unspecified),49*,11,2
CCc1ccc(S(=O)(=O)Nc2ccc(-c3nnc(-c4ccccc4)o3)cc2)cc1,27,32*,32*
Cc1ccc(-c2cc(C(=O)OC(C)C(=O)c3ccccc3)c3cccc(C)c3n2)cc1 (stereo unspecified),5,20,0
Cc1nc(Nc2ccccn2)cc(C2CN(c3cnccn3)C2)n1,·,10,14
CC(C)Cn1c(=O)[nH]c2c(C(=O)N3CCCCC3)snc2c1=O,-4,-3,-7
COc1ccc(F)cc1-c1cccc(CC2(C(=O)NC3CC3)CCOCC2)c1,-8,-2,-5
O=C(Cn1ncc2c1-c1ccccc1OC2)Nc1ccc(F)c(Cl)c1,-5,-4,35*
CNC(=O)c1cc(-c2ccc3c(c2)OCO3)nc2ccccc12,-8,-7,-19
COc1ccccc1CNC(=O)c1nnn(-c2ccc(Cl)cc2)n1,19,2,35*
CCN1CCN(CC(=O)NCCc2ccc(OC)c(OC)c2)CC1,13,19,22
SMILES,USP17 block,USP8 inh,USP30 block
O=C(Cc1ccccc1)N1CCc2nc(C(=O)N3CCOCC3)sc2CC1,15,23,19
CSc1ccccc1NC(=O)c1ccc(N2CCOCC2)nn1,·,-51,5
Cc1ccc(-c2c(NC(=O)c3ccco3)n(C)c3ccccc3c2=O)cc1,7,17,22
CCOC(=O)C1CCCN(Cc2cc(=O)oc3cc(C)c(C(C)C)cc23)C1 (stereo unspecified),4,-5,-5
CCOC(=O)N1CCN(C2=Cc3ccccc3Sc3ccccc32)CC1,1,11,6
Cc1noc(C)c1CC(=O)Nc1cccn2nc(C(C)C)nc12,5,11,3
CCc1ccccc1NC(=O)CCc1c(C)nc2c(c1C)c(=O)n(C)c(=O)n2C,20,22,16
Cc1cc(=O)n2c(n1)NC(Nc1ccc(F)cc1)=NC2c1ccco1 (stereo unspecified),·,-16,-2
CC(C)C(=O)N1CCC2(CCN(Cc3ccc(Cl)cc3)C2)C1 (stereo unspecified),1,-2,-7
Cc1ccccc1-c1nc2c3c(C)c(C)n(-c4ccccn4)c3ncn2n1,-33,-16,-167
O=C(COC(=O)Cc1c[nH]c2ccccc12)Nc1c(Cl)cccc1Cl,-4,6,-2
O=C(c1ccc(Cn2cncn2)cc1)N(Cc1ccc2c(c1)OCO2)C1CCCCC1,7,0,25

# From PubChem
